Bioassay records (PubChem)
The list is not random: actives were taken first. Their share in the collection is about 2%.
NR2F2 inh: inhibitors of human COUP-TFII (NR2F2); P24468; HEK293T NGFI-A luciferase reporter, luminescence; inhibition, % at 8.6 µM; hit rate 0.7% among 370,000;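 active = inhibition above a per-plate cutoff, mean inhibition of test wells between control levels plus 3 SD, cut at about 38% in these data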;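 also: cells cotransfected with COUP-TFII expression vector driving the NGFI-A reporter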
Target sequence (P24468 whole entry, looked up): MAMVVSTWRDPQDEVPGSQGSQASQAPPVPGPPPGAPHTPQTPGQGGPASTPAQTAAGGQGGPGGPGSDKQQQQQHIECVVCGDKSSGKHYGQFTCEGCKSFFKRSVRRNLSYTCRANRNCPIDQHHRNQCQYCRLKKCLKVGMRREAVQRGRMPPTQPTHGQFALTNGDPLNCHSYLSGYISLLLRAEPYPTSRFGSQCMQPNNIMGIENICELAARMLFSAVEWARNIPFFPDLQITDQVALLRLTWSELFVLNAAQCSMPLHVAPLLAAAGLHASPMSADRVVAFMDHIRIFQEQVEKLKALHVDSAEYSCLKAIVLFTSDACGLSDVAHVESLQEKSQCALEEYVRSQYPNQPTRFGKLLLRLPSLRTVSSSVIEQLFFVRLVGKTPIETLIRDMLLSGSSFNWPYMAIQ
697 NFkB inh: inhibitors of the PMA/ionomycin-induced NF-kB reporter in 697 B cells; inhibition, % at 4 µM; AID 435022; hit rate 0.33% among 330,000; 697 B-cell NF-kB luciferase reporter, 16 h; in the data active = inhibition above about 35%
Gli-Sufu antag: Gli-Sufu pathway antagonism; hit rate 0.74% among 340,000; Sufu-KO-LIGHT fibroblasts, Gli luciferase reporter luminescence; inhibition, % at 5 µM;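 active = inhibition above about 55%, limit read from the data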
GalR3 antagonist: blocks the human galanin receptor 3; O60755; HEK293 GalR3-CNG cAMP membrane potential fluorescence; galR3 body fused to GalR1 C-terminus; inhibition, % at 3 µM; hit rate 0.44% among 360,000;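 active = inhibition above the screen-wide average plus 3 SD, cut at about 13% in these data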;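 also: forskolin and galanin both at EC90 stimulate the cells; cAMP rise reported by CNG channel membrane potential dye signal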
Target sequence (O60755 1-299 limits assumed): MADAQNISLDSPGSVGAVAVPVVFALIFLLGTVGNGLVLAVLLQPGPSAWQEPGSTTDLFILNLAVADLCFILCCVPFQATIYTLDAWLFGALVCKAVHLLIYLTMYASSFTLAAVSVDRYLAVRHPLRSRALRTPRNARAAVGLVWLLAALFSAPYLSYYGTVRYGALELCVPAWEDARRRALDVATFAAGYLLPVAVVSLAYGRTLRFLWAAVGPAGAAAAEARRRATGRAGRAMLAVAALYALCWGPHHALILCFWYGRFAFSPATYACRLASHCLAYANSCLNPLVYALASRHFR
Jurkat NFkB inh: lowers PMA/ionomycin-induced NF-kB signal in Jurkat cells; PMA/ionomycin-induced NF-kB luciferase reporter, luminescence; inhibition, % at 4 µM; hit rate 0.53% among 330,000; AID 435003; in the data active = inhibition above about 50%
GalR3 antag conf: GalR3 (human) antagonism, confirmation | hit rate 59% among 1,600 | AID 652245 | HEK293 GalR3 CNG cAMP biosensor, membrane potential fluorescence; galR3 fused to GalR1 carboxy tail; challenged with forskolin and galanin at EC90 | shares compounds with GalR3 antagonist | inhibition, % at 3 µM;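 active = inhibition above the primary screen's cutoff, the mean inhibition of all screened compounds plus 3 SD, cut at about 13% in these data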
CNG parental: acts as nonspecific agonist in parental HEK-CNG cells. shares compounds with GalR3 antagonist. HEK293-CNG parental cells, cAMP membrane potential fluorescence; normalised: DMSO wells 0%, forskolin wells 100%. activation, % at 3 µM. hit rate 10% among 1,600. AID 652268; in the data active = activation above about 1.3%
Large screens that a line does not name were inactive (follow-up assays come after a bar, where shown).

Cc1ccc(CSc2nnc(-c3cccs3)o2)cc1C	none (no result: 697 NFkB inh, Gli-Sufu antag, GalR3 antagonist, Jurkat NFkB inh)
CN(Cc1ccco1)S(=O)(=O)c1ccc2c(c1)CCN2C(=O)CC(C)(C)C	none (no result: 697 NFkB inh, Gli-Sufu antag, GalR3 antagonist, Jurkat NFkB inh)
O=c1[nH]c2cc(NCCO)c([N+](=O)[O-])cc2[nH]1	GalR3 antagonist 20.9 | GalR3 antag conf 33.0 | CNG parental 2.8
NC(=O)c1sc(=S)n2c1[nH]c(=O)c1sccc12	GalR3 antagonist 67 | GalR3 antag conf inactive | CNG parental inactive
Cc1ccccc1S(=O)(=O)/N=C(/c1ccccc1)N1CCOCC1	GalR3 antagonist 14 | GalR3 antag conf inactive | CNG parental inactive
O=C(/C=C/c1ccccc1)NC(NC(=S)Nc1cccc(Cl)c1)C(Cl)(Cl)Cl (stereo not given)	none
CCCN(CC1CC1)C(=O)c1ccc(CNC(=O)c2cccc(Br)c2)cc1	none (no result: 697 NFkB inh, Gli-Sufu antag, GalR3 antagonist, Jurkat NFkB inh)
O=C(N/N=C/c1ccccc1C(=O)O)c1ccc(COc2cccc3cccnc23)cc1	none
CCOC(=O)CSc1nc2sc3c(c2c(=O)n1-c1ccc(C)cc1)CCN(C)C3	none
C=CCN1[C@@H](C)COc2cccc(F)c2S1(=O)=O	none (no result: 697 NFkB inh, Gli-Sufu antag, GalR3 antagonist, Jurkat NFkB inh)
O=C(Nc1ccccc1C1CC1)c1cccs1	GalR3 antagonist 78 | GalR3 antag conf inactive | CNG parental inactive
COc1cc(NC(=O)COC(=O)C2CC(O)CN2S(=O)(=O)c2ccc(Cl)cc2)c(C)cc1[N+](=O)[O-] (stereo not given)	GalR3 antagonist 24 (no result: 697 NFkB inh, Jurkat NFkB inh) | GalR3 antag conf 47 | CNG parental inactive
C=CCSc1nsc(NC(=O)Nc2ccc(F)cc2)n1	NR2F2 inh 54, GalR3 antagonist 69 | GalR3 antag conf 40 | CNG parental inactive
CSc1ccccc1NC(=O)c1cnc2scc(C)n2c1=O	GalR3 antagonist 23 | GalR3 antag conf inactive | CNG parental inactive
COCC(COS(N)(=O)=O)Cc1ccccc1 (stereo not given)	none (no result: GalR3 antagonist) | GalR3 antag conf inactive | CNG parental inactive
CCCNC(=O)C12CCC(C)(c3nc4cc(C)c(C)cc4nc31)C2(C)C (stereo not given)	GalR3 antagonist 15.9 | GalR3 antag conf inactive | CNG parental inactive
CCOC(=O)c1ccc(N/C=C\C(=O)c2cccc(OC)c2)cc1	none
O=C(/C=C/c1ccccc1)NC(NC(=S)Nc1cccc(O)c1)C(Cl)(Cl)Cl (stereo not given)	GalR3 antagonist 18 | GalR3 antag conf 17 | CNG parental inactive
CCCCNC(=O)C[C@H]1C[C@@]2(C(=O)OC)C(=C[C@H](C3CCCC3)O[C@@H]2C)N(Cc2ccc(Cl)cc2Cl)C1=O	none (no result: 697 NFkB inh, Gli-Sufu antag, GalR3 antagonist, Jurkat NFkB inh)
CCOC(=O)C1=C(C)NC2=C(C(=O)CCC2)C1c1cn(Cc2ccc(Cl)cc2Cl)nc1-c1ccccc1 (stereo not given)	GalR3 antagonist 15.8 | GalR3 antag conf 13.2 | CNG parental 6.2
CCOC(=O)Cn1c2c(c(=N)c3ccccc31)CCC2	none
COCCNC[C@@]12CO[C@H](c3ccc(Cl)cc3)N1[C@@H](c1ccc(Cl)cc1)SC2	none (no result: 697 NFkB inh, Gli-Sufu antag, GalR3 antagonist, Jurkat NFkB inh)
CCC(=O)c1ccc(OCC(=O)O)cc1	none (no result: 697 NFkB inh, GalR3 antagonist, Jurkat NFkB inh) | GalR3 antag conf inactive | CNG parental inactive
COc1cccc(C2C3=C(CC(C)(C)CC3=O)Nc3cc(OC)c(OC)cc32)c1 (stereo not given)	GalR3 antagonist 15 | GalR3 antag conf 23 | CNG parental inactive
COc1ccc2[nH]c3c(=O)n(CCCCC(=O)NCCC(C)C)c(=S)[nH]c3c2c1	GalR3 antagonist 13 | GalR3 antag conf inactive | CNG parental inactive
O=C(c1cccs1)N1CCc2ccccc21	none
O=C(O)COc1ccc(/C=C/c2ccc3cccc([N+](=O)[O-])c3n2)cc1	GalR3 antagonist 16 | GalR3 antag conf 21 | CNG parental inactive
CCS(=O)c1ccccc1C(=O)OCC(=O)Nc1cccc(S(=O)(=O)N2CCCCC2)c1 (stereo not given)	GalR3 antagonist 92 | GalR3 antag conf 96 | CNG parental inactive
COc1ccc(N2C(=O)CC(NCc3ccc(F)cc3)C2=O)cc1 (stereo not given)	GalR3 antagonist 15 | GalR3 antag conf 14 | CNG parental inactive
Cc1ccc(Cn2cc(CN3[C@@H](CC(C)C)COc4cc(Br)ccc4S3(=O)=O)nn2)cc1	none (no result: 697 NFkB inh, Gli-Sufu antag, GalR3 antagonist, Jurkat NFkB inh)
COC(=O)c1ccc(COc2ccccc2/C=N/NC(=O)c2cccnc2)cc1	GalR3 antagonist 13 | GalR3 antag conf inactive | CNG parental inactive
COc1ccc(-c2nc(C#N)c(NC(C)c3ccccc3)o2)cc1OC (stereo not given)	GalR3 antagonist 20 | GalR3 antag conf 39 | CNG parental inactive
C=CCNC(=O)/C(=C/c1cn(-c2ccccc2)nc1-c1cccc([N+](=O)[O-])c1)NC(=O)c1ccccc1	GalR3 antagonist 15.9 | GalR3 antag conf inactive | CNG parental inactive
CCOc1cc(CNCCc2ccc(S(N)(=O)=O)cc2)ccc1OCc1ccccc1	none (no result: 697 NFkB inh, Jurkat NFkB inh)
Cc1ccc(-n2c(SCC(=O)N3CC(=O)Nc4ccccc43)nc3ccccc3c2=O)cc1C	none
Cc1ccc[n+](Cc2ccc([N+](=O)[O-])cc2)c1	none
Cc1ccc(C(=O)n2ccc3ccc(-c4ccc5ccn(Cc6ccccc6)c5c4)cc32)cc1	none (no result: 697 NFkB inh, Gli-Sufu antag, GalR3 antagonist, Jurkat NFkB inh)
CCCCCCCCCC(=O)N/N=C(\C)c1cccnc1	GalR3 antagonist 14 | GalR3 antag conf inactive | CNG parental inactive
COc1ccc(Cn2c(=O)[nH]c3cc(C(=O)N4CCN(Cc5ccccc5)CC4)ccc3c2=O)cc1	GalR3 antagonist 65.0 | GalR3 antag conf 88.3 | CNG parental inactive
Cc1ccccc1CN1CCCCC(NC(=O)c2ccc3ccccc3c2)C1=O (stereo not given)	none (no result: 697 NFkB inh, Gli-Sufu antag, GalR3 antagonist, Jurkat NFkB inh)
CCCN1C(=O)/C(=C/c2c(NCCCOC(C)C)nc3c(C)cccn3c2=O)SC1=S	none (no result: NR2F2 inh, GalR3 antagonist)
O=C(Nc1ccc(Cl)cc1)c1cccc(N2C(=O)C3C4CCC(C4)C3C2=O)c1 (stereo not given)	GalR3 antagonist 92 | GalR3 antag conf inactive | CNG parental inactive
CC(=O)c1cc(-c2ccc([N+](=O)[O-])cc2)c(=O)n2c1CCC2	none (no result: 697 NFkB inh, Gli-Sufu antag, GalR3 antagonist, Jurkat NFkB inh)
CCOc1cc(CNCc2ccccc2)ccc1OCc1ccc(Cl)cc1	GalR3 antagonist 42 | GalR3 antag conf 26 | CNG parental 5.5
O=C(O)c1ccccc1NS(=O)(=O)c1cccc(-n2sc3ccccc3c2=O)c1	GalR3 antagonist 33 | GalR3 antag conf 23 | CNG parental inactive
Cc1cc(-c2ccccc2)cc(=O)[nH]1	GalR3 antagonist 19 (no result: 697 NFkB inh, Jurkat NFkB inh) | GalR3 antag conf inactive | CNG parental inactive
O=C(CSc1nccc(=O)[nH]1)Nc1cccc(S(=O)(=O)N2CCOCC2)c1	GalR3 antagonist 31 | GalR3 antag conf inactive | CNG parental inactive
CCC(=O)c1ccc(OCC(=O)NC2CCCC2)cc1	none
